Hits are enriched below; roughly 5.4% of the tested compounds scored in any of these assays.
Sm TGR inh: inhibitors of Schistosoma mansoni thioredoxin glutathione reductase. hit rate 3% among 360,000. Q962Y6. Potency, µM (series often up to 114 µM), most hits filed as inhibitors. purified TGR, DTNB reduction, TNB absorbance 405 nm. AID 485364; active = well fitted inhibition curve with a large enough effect; inconclusive = small, poorly fitted or top-dose-only effect; inactive = no such curve, though single readings can be large or run the other way; note: nearly all actives have a fitted effect of over 60% in size
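Kinetic colorimetric format: TGR-catalysed, NADPH-driven DTNB reduction monitored via TNB absorbance. Enzyme dispensed at 20 nM; compound exposure 15 min at room temperature before reaction start.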
VACV mCherry inh: vaccinia inhibition (mCherry reporter); Vaccinia virus mCherry reporter infection, fluorescence; Potency, µM (highest dose often 36.5 µM), usual class: inhibitors; hit rate 0.63% among 310,000; calls by dose curve; tested in A549 cells; note: nearly all actives have a fitted effect of over 35% in size
VACV Venus inh: inhibitors of vaccinia virus (Venus reporter); Vaccinia virus Venus reporter expression, fluorescence; Potency, µM (top dose mostly 36.5 µM), hits mostly inhibitors; hit rate 0.46% among 330,000; AID 720580; calls by dose curve; tested in A549 cells; note: nearly all actives have a fitted effect of over 30% in size
MARV entry inh: blocks Marburg virus binding to or entry into cells | Marburg virus pseudotyped entry inhibition, cell reporter | Potency, µM (highest dose often 37.8 µM), hits mostly inhibitors | hit rate 1.8% among 300,000 | AID 540276; calls by dose curve; tested in HEK293 cells
Lassa entry inh: blocks Lassa virus binding to or entry into cells; Lassa virus pseudotype entry inhibition, cell reporter; Potency, µM (highest dose often 37.9 µM), most hits filed as inhibitors; hit rate 1.2% among 300,000; AID 540256; calls by dose curve; tested in HEK293 cells; note: nearly all actives have a fitted effect of over 50% in size
FMDV antiviral: blocks foot and mouth disease virus. FMDV antiviral cell-based qHTS. Potency, µM (series often up to 57.9 µM), hits mostly inhibitors. hit rate 1.2% among 410,000; calls by dose curve; tested in HEK293T cells; note: read-out not given here; nearly all actives have a fitted effect of over 45% in size
Of the large screens only hits and unclear results are named; the others gave an inactive call; ! = a repeat was not active.

CCc1ccc(NC(=O)CC2C(=O)N(c3cccc(C)c3)C(=O)N2CCC(C)C)cc1 (configuration not stated)	none (no result: MARV entry inh)
CCOC(=O)c1ccoc1CSCc1ccc(C(=O)OC)o1	Sm TGR inh 28µM
C[N+](C)(C)c1ccc(/C=N/Nc2nc(Cl)c(C#N)c(Cl)c2Cl)cc1	Sm TGR inh 44.7µM
O=c1[nH]c2cc3c(cc2cc1C(c1nnnn1CC1CCCO1)N1CCCCCC1)OCCO3 (configuration not stated)	Sm TGR inh 32µM, MARV entry inh inconclusive (no result: VACV mCherry inh, VACV Venus inh)
COCCCn1c(-c2cccc(Cl)c2)nc2c1c(=O)[nH]c(=O)n2Cc1ccccc1	Lassa entry inh inconclusive
CCOc1ccc(/C=C/C(=O)Nc2ccc(C(N)=O)cc2)cc1OC	MARV entry inh inconclusive
C/C=C/C=C\C(=O)Nc1cccc(C2=NOC3(C2)C[C@@H](C(N)=O)N(C(=O)c2cc([N+](=O)[O-])cc([N+](=O)[O-])c2C)C3)c1 (some centres not stated)	Sm TGR inh 2.8µM (no result: MARV entry inh, Lassa entry inh)
Cc1cc(C)c2ccc(C)[n+]([O-])c2c1O	Sm TGR inh 13µM (no result: VACV mCherry inh, VACV Venus inh)
O=C(COc1ccccc1[N+](=O)[O-])Nc1cccc(Cl)c1N1CCOCC1	VACV Venus inh inconclusive, MARV entry inh inconclusive, Lassa entry inh inconclusive, FMDV antiviral 39.8µM
Cc1cc2nccc(/C=C/c3ccc(N(C)C)cc3)c2cc1C	none (no result: Sm TGR inh, MARV entry inh, Lassa entry inh, FMDV antiviral)
CCCCOc1ccc(C2CC(=O)N(C)C2=O)cc1 (configuration not stated)	none (no result: VACV mCherry inh)
CC(=O)Oc1c(C)cc(Cl)cc1C(=O)Nc1ccc([N+](=O)[O-])cc1Cl	MARV entry inh 1.5µM, Lassa entry inh 3.7µM (no result: VACV mCherry inh, VACV Venus inh)
CCCc1cc(=O)[nH]c(Nc2ccc(C)c(O)c2)n1	none
C=C1C[C@H]2[C@@H]3C=C(C)C4=CC(=O)CC[C@]4(C)[C@H]3CC[C@]2(C)[C@@]1(OC(C)=O)C(C)=O	Sm TGR inh inconclusive, FMDV antiviral inconclusive (no result: MARV entry inh, Lassa entry inh)
CCc1ccc(/C=N/Nc2ncnc3nc[nH]c23)cc1	MARV entry inh inconclusive, Lassa entry inh 7.9µM
CCc1ccc(CNCc2c(C(=O)O)n(Cc3ccc(C)cc3)c3cc(C)ccc23)cc1	VACV mCherry inh inconclusive, VACV Venus inh inconclusive, Lassa entry inh inconclusive (no result: MARV entry inh)
CCOc1ccc(C(=O)N2CCC(c3nc4ccccc4o3)CC2)cc1	none
Oc1ccc(O)cc1	MARV entry inh 7.9µM!, Lassa entry inh inconclusive (no result: Sm TGR inh)
COc1ccccc1OCC(=O)N(Cc1nc(-c2ccccc2)no1)C(C)C	MARV entry inh inconclusive, Lassa entry inh 7.9µM
CCCCCCCCOc1ccc(C2CC(=O)NC2=O)cc1 (configuration not stated)	Sm TGR inh 100µM (no result: VACV mCherry inh, VACV Venus inh, MARV entry inh, Lassa entry inh)
Cc1c(C(=O)NCCc2ccccc2)oc2ccccc12	MARV entry inh 6.3µM, Lassa entry inh inconclusive
COc1ccc(C(=O)N2CCCC(c3ccccc3)C2)cc1 (configuration not stated)	VACV mCherry inh inconclusive, MARV entry inh inconclusive, Lassa entry inh 4.5µM
COc1ccc(N2CC(NC(=O)C3CCCC3)CC2=O)cc1OC (configuration not stated)	none (no result: MARV entry inh)
CCOCCCNC(=O)C(c1ccc(C)cc1)N(Cc1cccs1)C(=O)c1ccccc1O (configuration not stated)	MARV entry inh inconclusive, Lassa entry inh 11.2µM
COC(=O)[C@@]1(Cc2ccc(OC)cc2)[C@@H]2C(=CC(=O)[C@H]2CC(=O)C(=O)N(C)C)CN1C(=O)c1ccccc1	Sm TGR inh inconclusive, VACV Venus inh inconclusive, MARV entry inh inconclusive, Lassa entry inh inconclusive, FMDV antiviral 25µM
O=C(NCCc1ccccc1)c1cc(-c2cccc(Cl)c2)on1	none
CN1CCN(c2ccc(NC(=O)COc3ccccc3[N+](=O)[O-])cc2)CC1	MARV entry inh inconclusive
CCCCCC(=O)N1C[C@H](n2cc(-c3ccc(F)cc3)nn2)[C@@H](O)C[C@H]1c1ccc(C)cc1	none (no result: Sm TGR inh, VACV mCherry inh, VACV Venus inh, MARV entry inh, FMDV antiviral)
COCC(=O)Nc1cc(C(=O)NC2CCc3ccccc32)c2c(c1)nc(-c1ccncc1)n2C (configuration not stated)	none (no result: Sm TGR inh, MARV entry inh, Lassa entry inh)
Cc1cccc2nc(-c3ccccn3)c(Nc3ccccc3)n12	VACV mCherry inh inconclusive, VACV Venus inh inconclusive, MARV entry inh inconclusive, Lassa entry inh 11µM, FMDV antiviral inconclusive
CC(C)Oc1ccc(C2CC(=O)NC2=O)cc1 (configuration not stated)	none
CCc1ccc(N(CC)C(=O)c2sc3nc4n(c(=O)c3c2C)CCCC4)cc1	Sm TGR inh 10µM, FMDV antiviral inconclusive (no result: MARV entry inh)
CCCc1cc(=O)[nH]c2nnc(SCC)n12	none (no result: MARV entry inh)
COc1ccccc1N(C)S(=O)(=O)c1ccc(C(=O)Nc2cccc(Br)c2)cc1	MARV entry inh inconclusive, Lassa entry inh inconclusive, FMDV antiviral inconclusive (no result: Sm TGR inh)
COc1cc(CNC(C)c2ccccc2)cc(Br)c1OCc1ccc(F)cc1 (configuration not stated)	VACV mCherry inh inconclusive, VACV Venus inh inconclusive, MARV entry inh 3.55µM, Lassa entry inh inconclusive
C#CCOCCOCCOCCNc1nc(N2CCN(C(=O)[C@H](CCC(=O)O)n3cc(C(N)Cc4ccc(O)cc4)nn3)CC2)nc(N2CCN(C(=O)[C@H](Cc3ccc(O)cc3)n3cc(C(N)CC(C)C)nn3)CC2)n1 (some centres not stated)	Sm TGR inh 14.1µM (no result: VACV mCherry inh, VACV Venus inh, MARV entry inh, Lassa entry inh, FMDV antiviral)
O=C(Cn1cc(C(=O)COc2ccccc2)c2ccccc21)NCc1ccco1	Sm TGR inh 40µM (no result: VACV mCherry inh)
CCc1ccc(C2CC(=O)Nc3c2c(=O)n(C)c2ncnn32)cc1 (configuration not stated)	FMDV antiviral inconclusive
C=CCn1c(SCC(=O)Nc2sccc2C(N)=O)nc2sc(CC)cc2c1=O	VACV Venus inh 10µM, MARV entry inh 13µM, Lassa entry inh inconclusive, FMDV antiviral 25µM (no result: VACV mCherry inh)
CCCCCCC[n+]1ccc(C)c2ccccc21	VACV mCherry inh inconclusive (no result: Sm TGR inh, MARV entry inh, Lassa entry inh, FMDV antiviral)
CC(C)NC[C@@H](O)COc1cccc2[nH]ccc12	MARV entry inh inconclusive (no result: Sm TGR inh, VACV mCherry inh, VACV Venus inh, Lassa entry inh)
COCCN(C(=O)c1cc2c(s1)CCCCC2)c1c(N)n(Cc2ccccc2)c(=O)[nH]c1=O	MARV entry inh inconclusive
COc1ccc(C=C(C(C)=O)C(C)=O)cc1OC	Sm TGR inh inconclusive, FMDV antiviral 28µM (no result: VACV mCherry inh, VACV Venus inh)
O=C(/C=C/c1ccc(Br)cc1)c1ccco1	MARV entry inh inconclusive, Lassa entry inh inconclusive, FMDV antiviral inconclusive
Cc1ccccc1N=C1SC(CC(=O)Nc2ccc3ccccc3c2)C(=O)N1Cc1ccccn1 (configuration not stated)	VACV Venus inh inconclusive, MARV entry inh inconclusive, Lassa entry inh 16µM, FMDV antiviral inconclusive
COc1cccc(NC(=O)CSC2=C(C#N)C(c3ccco3)C3=C(CCCC3=O)N2)c1 (configuration not stated)	VACV mCherry inh inconclusive, VACV Venus inh inconclusive, Lassa entry inh 13µM
CCN(CC)C1CCN(C(=O)c2cnn(-c3nccc(-c4ccco4)n3)c2C(C)C)C1 (configuration not stated)	none (no result: Sm TGR inh, MARV entry inh, Lassa entry inh)
ON=C1c2cc(OCCN3CCCCC3)ccc2-c2ccc(OCCN3CCCCC3)cc21	VACV mCherry inh inconclusive, VACV Venus inh 8.9µM, MARV entry inh 3.2µM, Lassa entry inh inconclusive
COc1cc(/C=C(\C#N)C(=O)Nc2ccccn2)ccc1O	Sm TGR inh 14.1µM, MARV entry inh inconclusive (no result: Lassa entry inh)
Cc1ccc(NC(=O)CSc2ncnc3ccccc23)cc1S(=O)(=O)N1CCCCC1	VACV mCherry inh inconclusive, VACV Venus inh inconclusive, MARV entry inh inconclusive, Lassa entry inh inconclusive, FMDV antiviral 16µM
Cc1ccc(Nc2nc(N)nc(CN3CCCCCC3)n2)cc1	Sm TGR inh 40µM
CCOC(=O)CCC(=O)NCc1ccc2[nH]c(C)cc2c1	Sm TGR inh 50µM
Cc1cccc(Cc2cccc(C)c2O)c1O	MARV entry inh inconclusive, Lassa entry inh inconclusive (no result: Sm TGR inh)
Cc1ccc(S(=O)(=O)C(CNS(=O)(=O)c2ccc(F)c(C)c2)c2cccs2)cc1 (configuration not stated)	Sm TGR inh 0.631µM, Lassa entry inh inconclusive (no result: MARV entry inh)
CCC(=O)c1ccc(OCC(=O)c2ccc3c(c2)NC(=O)CO3)cc1	none (no result: MARV entry inh, Lassa entry inh)
